# Source: the supplement of paper PMC11417369
# The full ranking holds about 25,000 sequences; the median of “ln(normalized median fluorescence intensity)” is about 6.7, and the highest 2% start at about 10. The entries come from a sample that favours the highest values as a whole.
# System: PfHDP1 homeodomain (GST-tagged)
# Test: gcPBM binding intensity (ln(normalized median fluorescence intensity)); higher = stronger DNA binding
# How it was run: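 Each value is the highest Masliner-normalised natural-log median intensity across replicate spots of either orientation of a probe. The probes were primer-extended double-stranded 36-bp intergenic genomic sequences on an Agilent 4 × 180k array, alongside negative controls, exposed for 1 h to GST-tagged P. falciparum DNA-binding domains expressed in E. coli. Bound protein was picked up with Alexa488 anti-GST antibody and scanned at 488 nm.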
row,Sequence,gcPBM binding intensity (ln)
1,CTTAAATTTTTAAATACACACATACACCCATACACA [CACACA_site4461],7.25
2,AATAAATAAAAAATTACACACATATTTATAAATATA [CACACA_site7584],6.4
3,ATTTCTCTATCGTAATGTACATAAAAAAGAAAAACA [XGTACX_site6374],6.63
4,TACATACATACATACACACATACATATGTATATATA [CACACA_site2480],7.37
5,ATAATGTATATTATTGCACACATATATAAAATTATG [CACACA_site8280],10.5
6,ATTTATATGCACCATTGTACGTTTTATAAAGTTTGG [XGTACX_site3755],10.5
7,AAAAATATTAAAAGGCGTACAATACCTGTATGCAAC [XGTACX_site6069],6.12
8,TGTATGTTTGGGTGCACACATAAATATTATATATAG [CACACA_site3397],10.2
9,ATGTATGTATAATATACACACTCACAAGCATTCAAA [CACACA_site4306],6.75
10,TATATAAATGGACACACACACACCTTATAATTATTA [CACACA_site6093],6.85
11,ACATATTAAATATGAGTGCAATATATATATATATAA,9.25
12,TGTAGAAATGGGTGCACACACATATATAATATATAT [CACACA_site2507],10.7
13,GTATGTATATATATATGTACATACTGTTTATCGTTA [XGTACX_site6168],6.4
14,ATATATCATATTATAGTGCATTTATAATAATATTAT,8.51
15,TATATATATTAGTGTGCACACTTTTTATTTTTATCC [CACACA_site8506],10.5
16,TGTGTCAAATAATTAATGTCATATATATTTTGTATA [CACACA_negctrl_site1479],6.11
17,TTTTTTAAAGTTTAAAGTACATATAAAAATATATAA [XGTACX_site5267],5.94
18,CAACTAACATATATTCAACACACATATACCTTCAAC [CACACA_site8988],6.43
19,TATAAAAATATATATATATATATATATATATATATA [TGCATGCA_negctrl_site541],9.32
20,ATGTCAAATTTTTGTGCACACATATATAGTTATTAT [CACACA_site2242],11.4
21,ACATAAAATAAATATACACACATATGTATATATCAT [CACACA_site7424],6.52
22,ATTATGCACCAACACACACACACACTCCTAAAAAAT [CACACA_site8822],11.7
23,TCTTCTTTTTTTTTTTTGTATTATTATAAATATTAT [CACACA_negctrl_site1668],6.53

row,Sequence,gcPBM binding intensity (ln)
1,CCCACAGACGGACACACACACACACCGACACATATA [CACACA_site4356],7.01
2,AAAATATTTTAATGTTGTACATTAATATATTATATA [XGTACX_site2513],6.03
3,TTTTAATTGTTTATTTGTACATATGTTTAATTATAT [XGTACX_site571],6.79
4,TATATATATATATATATATATATGTATGTGCATTTA [TGCATGCA_negctrl_site53],11.2
5,AAATATTATAATAATTGTACTATATATACAGTTATT [XGTACX_site1963],6.39
6,TTTTTTTTTTTTTTTGCACACATTTTAATTATTTTT [CACACA_site341],9.27
7,TATACGAAATTGTGCACACATATATTTATGTATGTA [CACACA_site1509],11
8,AATATATATATATGTGCACACATATATAATATGTAT [CACACA_site716],9.79
9,TATATATATATATATGTGCACTGAAAGAATTATACA [GTGCAC_site9586],9.76
10,TCATACATTTTCCTTGCACACATTTATAATTAATGT [CACACA_site614],8.95
11,AATATACGAAATTGTGCACACATATATTTATGTATG [CACACA_site1510],10.8
12,CTATAATATTAGTGCACACACAAAAATGTACTAAAC [CACACA_site6442],10.6
13,TTACAAGTAAAAGGTACACACATTATAAATACAAAT [CACACA_site4752],6.93
14,CATGTGCATATTAAATGTACATATATACATATATAC [XGTACX_site857],10.2
15,TTGTATTATATTGTATTATGTTTAAATGAAAAAAAA [CACACA_negctrl_site662],6.46
16,ATATTATATATATGTGCACACAAAAGATATATATAT [CACACA_site2125],10.5
17,TTAACATCAAAATATGCACACAAACAATTAGCGGTA [CACACA_site8801],9.76
18,TATATTATTAATTAAGCACACATTATTTTTATAATA [CACACA_site3982],6.37
19,CTTGTCATTTTGCACACACACATGTATAGGTTATTA [CACACA_site7431],10.9
20,TTTCTAATTCTTAGTGGTACACAGTTCTGCTGATAT [XGTACX_site2391],6.09
21,TATAATAATAATTATACATGCATGAATATTTATATG [TGCATGCA_site811],6.46
22,AACGTTCAATTTAAATGTACAAATGTATTTAAATAT [XGTACX_site315],6.38
23,TTTTTTATTTTGTGCACACACATAAAAATATATATA [CACACA_site761],11.4
